# Experimental data from PubChem BioAssay (NCATS).
# Inconclusive results are not listed. Activity calls are given as the source filed them. Calls come from the whole dose curve; as a rule, active = well fitted curve in the direction sought with a large enough effect; inconclusive = small, poorly fitted or top-dose-only effect, or another doubt; inactive = no such curve, though single readings can be large; an effect the other way counts as inactive or inconclusive.
# How the values were obtained:
# [1] = qHTS of pediatric cancer cell lines to identify multiple opportunities for drug repurposing: Primary screen for MG 63 (6-TG R) cells (AID 1347105); note: nearly all actives have a fitted effect of over 50% in size; note: potency is the fitted concentration of half-maximal effect; for activity change, negative = cytotoxic: % is set by controls: 0 for no effect and ±100 for the full control effect
# Summary of the method: (§1)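 Luminescence from CellTiter-Glo served as readout of metabolically active cells after 48 h compound exposure. Titrations: MIPE 11-point, from 0.78 nM; NPC 8-point, from 0.59 nM (final). Concentration-response curves came straight from the primary screen.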
# [2] = qHTS of pediatric cancer cell lines to identify multiple opportunities for drug repurposing: Primary screen for Rh30 cells (AID 1347107); note: nearly all actives have a fitted effect of over 75% in size; note: potency is the fitted concentration of half-maximal effect; for activity change, negative = cytotoxic: % is set by controls: 0 for no effect and ±100 for the full control effect
# Summary of the method: (§2)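 Viability after 48 h compound treatment at 37C, 500-1,000 cells/well, read as ATP luminescence with CellTiter-Glo. Primary screens used 11-point (MIPE, 0.78 nM-46 µM) or 8-point (NPC, 0.59 nM-46 µM) final concentrations; follow-up screens used 11-point dilutions.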
# [3] = qHTS of pediatric cancer cell lines to identify multiple opportunities for drug repurposing: Primary screen for Rh41 cells (AID 1347108); note: potency is the fitted concentration of half-maximal effect; nearly all actives have a fitted effect of over 70% in size
# Summary of the method: as §1
# [4] = qHTS of pediatric cancer cell lines to identify multiple opportunities for drug repurposing: Confirmatory screen for NB1643 cells (AID 1347109); note: nearly all actives have a fitted effect of over 45% in size; note: potency is the fitted concentration of half-maximal effect;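 for activity change, negative = cytotoxic: plate controls were DMSO for no effect and bortezomib for full effect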
# Summary of the method: as §2
# [5] = qHTS of pediatric cancer cell lines to identify multiple opportunities for drug repurposing: Confirmatory screen for DAOY cells (AID 1347114); note: potency is the fitted concentration of half-maximal effect; nearly all actives have a fitted effect of over 65% in size
# Summary of the method: (§3)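 Viability measured as metabolically active cells via CellTiter-Glo luminescence following 48 hours of compound exposure, 11-point dilutions in confirmatory testing. 500-1,000 cells/well plated 5 hours before dosing; controls were DMSO and 2.3 µM bortezomib.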
# [6] = qHTS of pediatric cancer cell lines to identify multiple opportunities for drug repurposing: Confirmatory screen for TC32 cells (AID 1347118); note: nearly all actives have a fitted effect of over 65% in size; note: potency is the fitted concentration of half-maximal effect
# Summary of the method: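 TC32 cells, 500-1,000/well in growth medium, compound-treated 48 h at 37 °C; viability from CellTiter-Glo luminescence. Primary screen: MIPE 11-point (0.78 nM–46 µM final), NPC 8-point (0.59 nM–46 µM final); confirmatory at 11-point dilutions.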
# [7] = qHTS of pediatric cancer cell lines to identify multiple opportunities for drug repurposing: Confirmatory screen for MG 63 (6-TG R) cells (AID 1347119); note: nearly all actives have a fitted effect of over 55% in size; note: potency is the fitted concentration of half-maximal effect
# Summary of the method: as §2
# [8] = qHTS of pediatric cancer cell lines to identify multiple opportunities for drug repurposing: Confirmatory screen for U-2 OS cells (AID 1347122); note: potency is the fitted concentration of half-maximal effect; nearly all actives have a fitted effect of over 65% in size
# Summary of the method: as §2
# [9] = qHTS of pediatric cancer cell lines to identify multiple opportunities for drug repurposing: Confirmatory screen for Rh41 cells (AID 1347123); note: potency is the fitted concentration of half-maximal effect; nearly all actives have a fitted effect of over 60% in size
# Summary of the method: as §2
# [10] = qHTS of pediatric cancer cell lines to identify multiple opportunities for drug repurposing: Confirmatory screen for RD cells (AID 1347124);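 note: potency is the fitted concentration of half-maximal effect; cells exposed to compound for 48 h before viability readout; nearly all actives have a fitted effect of over 65% in size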
# Summary of the method: as §2
# [11] = qHTS of pediatric cancer cell lines to identify multiple opportunities for drug repurposing: Confirmatory screen for A673 cells (AID 1347110)
# Summary of the method: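 Concentration-response curves came straight from titrations: 11 points (0.78 nM to 46 µM) for MIPE and several concentrations (0.59 nM to 46 µM) for NPC in primary, 11 points in follow-up. Readout: ATP luminescence at 48 h.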
# [12] = qHTS of pediatric cancer cell lines to identify multiple opportunities for drug repurposing: Confirmatory screen for SK-N-MC cells (AID 1347111);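 note: potency is the fitted concentration of half-maximal effect; cells exposed to compound for 48 h before the readout; nearly all actives have a fitted effect of over 70% in size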
# Summary of the method: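 SK-N-MC cells at 500-1,000 cells/well in growth media were pre-incubated 5 h, then exposed to compounds at 11-point dilutions for 48 h at 37 degrees C, 5% CO2. Viability was read as CellTiter-Glo luminescence.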
# [13] = qHTS of pediatric cancer cell lines to identify multiple opportunities for drug repurposing: Confirmatory screen for LAN-5 cells (AID 1347113); note: nearly all actives have a fitted effect of over 65% in size; note: potency is the fitted concentration of half-maximal effect
# Summary of the method: as §2
# [14] = qHTS of pediatric cancer cell lines to identify multiple opportunities for drug repurposing: Confirmatory screen for NB-EBc1 cells (AID 1347115); note: nearly all actives have a fitted effect of over 45% in size; note: potency is the fitted concentration of half-maximal effect; for activity change, negative = cytotoxic: % is set by controls: 0 for no effect and ±100 for the full control effect
# Summary of the method: as §2
# [15] = qHTS of pediatric cancer cell lines to identify multiple opportunities for drug repurposing: Confirmatory screen for SJ-GBM2 cells (AID 1347116); note: nearly all actives have a fitted effect of over 60% in size; note: potency is the fitted concentration of half-maximal effect;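 for activity change, negative = cytotoxic: plate controls were DMSO for no effect and bortezomib for full effect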
# Summary of the method: as §3
# [16] = qHTS of pediatric cancer cell lines to identify multiple opportunities for drug repurposing: Confirmatory screen for BT-37 cells (AID 1347117); settings: BT-37 pediatric cancer cells, viability; activity change, negative = cytotoxic: at 45.9 µM (top of the series); note: nearly all actives have a fitted effect of over 55% in size; note: potency is the fitted concentration of half-maximal effect;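 for activity change, negative = cytotoxic: plate controls were DMSO for no effect and bortezomib for full effect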
# Summary of the method: as §2
# [17] = qHTS of pediatric cancer cell lines to identify multiple opportunities for drug repurposing: Confirmatory screen for control Hh wild type fibroblast cells (AID 1347121);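 note: plate controls were DMSO for no effect and bortezomib for full effect; nearly all actives have a fitted effect of over 70% in size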
# Summary of the method: as §2
# [18] = qHTS of pediatric cancer cell lines to identify multiple opportunities for drug repurposing: Confirmatory screen for Rh18 cells (AID 1347125); note: nearly all actives have a fitted effect of over 55% in size; note: potency is the fitted concentration of half-maximal effect; for activity change, negative = cytotoxic: % is set by controls: 0 for no effect and ±100 for the full control effect
# Summary of the method: as §2
# [19] = qHTS of pediatric cancer cell lines to identify multiple opportunities for drug repurposing: Confirmatory screen for BT-12 cells (AID 1347112); note: potency is the fitted concentration of half-maximal effect; nearly all actives have a fitted effect of over 55% in size
# Summary of the method: as §2
SMILES,Potency [1],Potency [2],Potency [3],Potency [4],Potency [5],Potency [6],Potency [7],Potency [8],Potency [9],Potency [10],Potency [11],Potency [12],Potency [13],Potency [14],Potency [15],"activity change, negative = cytotoxic [16]",Potency [17],Potency [18],Potency [16],Potency [19]
O=C1NC(=O)C(=Cc2ccc3nccc(-c4ccncc4)c3c2)S1,0.0743 µM (active),1.48 µM (active),0.59 µM (active),6.57 µM (active),8.27 µM (active),inactive,1.04 µM (active),2.61 µM (active),2610 nM (active),7.37 µM (active),,,,,,,,,,
CS[C@H]1SC[C@@H]2C(=O)N(C)[C@H](C(C)C)C(=O)OC[C@H](NC(=O)c3cnc4ccccc4n3)C(=O)N[C@H](C)C(=O)N(C)[C@@H]1C(=O)N(C)[C@H](C(C)C)C(=O)OC[C@H](NC(=O)c1cnc3ccccc3n1)C(=O)N[C@H](C)C(=O)N2C,0.0187 µM (active),inactive,,inactive,0.0147 µM (active),,inactive,0.0208 µM (active),5.9 nM (active),,5.9 nM (active),13.1 µM (active),inactive,inactive,inactive,1.7% (active),inactive,inactive,,
FC(F)c1nc2ccccc2n1-c1nc(N2CCOCC2)nc(N2CCOCC2)n1,0.187 µM (active),,1.48 µM (active),1.47 µM (active),,928 nM (active),0.928 µM (active),4.65 µM (active),2930 nM (active),8.27 µM (active),,0.737 µM (active),1.47 µM (active),,inactive,,,1.85 µM (active),1470 nM (active),
CCN(CC)CCCCNc1ncc2c(n1)N(C)C(=O)N(c1c(Cl)c(OC)cc(OC)c1Cl)C2,inactive,,18.7 µM (active),,,,,,,,,,,,,,,,,
COc1cc(OC)c(C=CS(=O)(=O)Cc2ccc(OC)c(NCC(=O)O)c2)c(OC)c1,inactive,inactive,,0.414 µM (active),0.165 µM (active),208 nM (active),0.208 µM (active),0.293 µM (active),293 nM (active),,,0.293 µM (active),1.17 µM (active),,,,,inactive,657 nM (active),
COc1cccc2c1C(=O)c1c(O)c3c(c(O)c1C2=O)C[C@@](O)(C(C)=O)C[C@H]3O[C@H]1C[C@H](N)[C@H](O)[C@H](C)O1,0.372 µM (active),inactive,0.0469 µM (active),0.165 µM (active),3.69 µM (active),117 nM (active),0.233 µM (active),7.37 µM (active),585 nM (active),2.61 µM (active),414 nM (active),0.165 µM (active),0.185 µM (active),,1.31 µM (active),,,2.61 µM (active),165 nM (active),1.31 µM (active)
O=C(O)C[C@H](O)C[C@H](O)C=Cc1c(C2CC2)nc2ccccc2c1-c1ccc(F)cc1,1.48 µM (active),,4.69 µM (active),,1.47 µM (active),2930 nM (active),,1.65 µM (active),4650 nM (active),11.7 µM (active),2330 nM (active),4.65 µM (active),,,,,,3.69 µM (active),,
C[C@H](NCc1ccc(OCc2cccc(F)c2)cc1)C(N)=O,18.7 µM (active),,18.7 µM (active),,,,,,,,,,,,,,,,,
COc1cccc2c1C(=O)c1c(O)c3c(c(O)c1C2=O)C[C@@](O)(C(=O)CO)C[C@@H]3O[C@H]1C[C@H](N)[C@@H](O)[C@H](C)O1,1.48 µM (active),inactive,0.662 µM (active),0.165 µM (active),1.47 µM (active),131 nM (active),,,293 nM (active),3.29 µM (active),,0.165 µM (active),0.165 µM (active),,0.737 µM (active),,,0.585 µM (active),117 nM (active),
C=CCNC1=C2C[C@@H](C)C[C@H](OC)[C@@H](O)[C@@H](C)C=C(C)[C@H](OC(N)=O)[C@@H](OC)C=CC=C(C)C(=O)NC(=CC1=O)C2=O,23.5 µM (active),13.2 µM (active),3.72 µM (active),1.17 µM (active),4.65 µM (active),522 nM (active),2.61 µM (active),0.414 µM (active),737 nM (active),0.131 µM (active),1170 nM (active),2.33 µM (active),4.65 µM (active),7.37 µM (active),0.165 µM (active),,,0.585 µM (active),92.8 nM (active),
CC(C=CC1=C(C)CCCC1(C)C)=CC=CC(C)=CC(=O)Nc1ccc(O)cc1,27 µM (active),42.9 µM (active),7.62 µM (active),42.7 µM (active),33.9 µM (active),2140 nM (active),42.7 µM (active),12 µM (active),5370 nM (active),,380 nM (active),2.4 µM (active),6.03 µM (active),13.5 µM (active),2.4 µM (active),,,42.7 µM (active),38000 nM (active),
